# Experimental data: PubChem BioAssay (EPA / NIEHS)
# Results filed as inconclusive are left out. The source made the active and inactive calls. Rule for the calls: active = hit-call score of the fitted dose curve at least 0.9, where 1 is the maximum; inconclusive = response in the unintended direction; inactive = score below 0.9.
# Assays:
# [1] = target: Beta-2 adrenergic receptor (Homo sapiens) (UniProt P07550); experiment: NVS_GPCR_hAdrb2: NovaScreen (NVS) G Protein-Coupled Receptor Assay for human Adrenergic, Beta 2 Receptor (Adrb2) (AID 2283261)
# Procedure, shortened: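 Compounds screened in duplicate at 25 uM, then actives in concentration series. Human beta-2 receptor from CHO material, cell-free; radioligand displacement after 1 h measured by filtration and scintillation against DMSO baseline.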
# [2] = target: human Endothelin Receptor Type A (ETA), EDNRA (gene 1909) (UniProt P25101); experiment: NVS_GPCR_hETA: NovaScreen (NVS) G Protein-Coupled Receptor Assay for human Endothelin Receptor Type A (ETA) (AID 2283265)
# Procedure, shortened: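 Binding of radioligand to membrane protein extracted from SH-SY5Y cells was read by filtration and scintillation after 3 h. Compounds were screened at 25 uM in duplicate, with hits followed up in singleton concentration series to 50 uM.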
# [3] = target: human Endothelin Receptor Type B (ETB), EDNRB (gene 1910) (UniProt P24530); experiment: NVS_GPCR_hETB: NovaScreen (NVS) G Protein-Coupled Receptor Assay for human Endothelin Receptor Type B (ETB) (AID 2283267)
# Procedure, shortened: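 Filter-based scintillation readout of radioligand displacement, 4 h, using membranes from human astrocytoma cells. Actives from a 25 uM duplicate screen were retested in concentration-response (top 50 uM) relative to DMSO baseline.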
# Chain of Beta-2 adrenergic receptor (Homo sapiens) (P07550 whole entry, looked up): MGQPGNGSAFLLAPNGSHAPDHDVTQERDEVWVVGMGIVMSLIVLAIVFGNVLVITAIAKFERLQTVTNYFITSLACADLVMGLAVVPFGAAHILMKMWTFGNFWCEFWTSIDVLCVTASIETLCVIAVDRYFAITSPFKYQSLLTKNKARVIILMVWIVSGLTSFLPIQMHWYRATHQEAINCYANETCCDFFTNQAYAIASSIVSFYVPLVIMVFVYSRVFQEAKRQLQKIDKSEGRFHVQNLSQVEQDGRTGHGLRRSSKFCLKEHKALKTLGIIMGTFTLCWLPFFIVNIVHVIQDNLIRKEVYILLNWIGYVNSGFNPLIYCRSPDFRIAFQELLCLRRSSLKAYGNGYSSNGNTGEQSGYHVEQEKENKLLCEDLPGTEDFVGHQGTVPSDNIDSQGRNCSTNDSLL
# Chain of human Endothelin Receptor Type B (ETB), EDNRB (gene 1910) (P24530 whole entry, looked up): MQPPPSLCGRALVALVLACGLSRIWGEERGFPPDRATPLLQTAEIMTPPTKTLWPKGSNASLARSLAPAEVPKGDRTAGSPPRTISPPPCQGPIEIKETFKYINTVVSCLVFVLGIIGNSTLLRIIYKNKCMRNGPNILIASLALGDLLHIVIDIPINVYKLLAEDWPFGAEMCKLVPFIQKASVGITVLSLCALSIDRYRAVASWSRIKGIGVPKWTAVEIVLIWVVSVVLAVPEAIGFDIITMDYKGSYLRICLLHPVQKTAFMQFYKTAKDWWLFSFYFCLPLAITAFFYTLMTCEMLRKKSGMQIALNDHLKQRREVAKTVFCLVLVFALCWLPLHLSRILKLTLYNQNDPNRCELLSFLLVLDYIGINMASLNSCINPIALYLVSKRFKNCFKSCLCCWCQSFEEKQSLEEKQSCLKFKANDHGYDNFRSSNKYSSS
# Chain of human Endothelin Receptor Type A (ETA), EDNRA (gene 1909) (P25101 whole entry, looked up): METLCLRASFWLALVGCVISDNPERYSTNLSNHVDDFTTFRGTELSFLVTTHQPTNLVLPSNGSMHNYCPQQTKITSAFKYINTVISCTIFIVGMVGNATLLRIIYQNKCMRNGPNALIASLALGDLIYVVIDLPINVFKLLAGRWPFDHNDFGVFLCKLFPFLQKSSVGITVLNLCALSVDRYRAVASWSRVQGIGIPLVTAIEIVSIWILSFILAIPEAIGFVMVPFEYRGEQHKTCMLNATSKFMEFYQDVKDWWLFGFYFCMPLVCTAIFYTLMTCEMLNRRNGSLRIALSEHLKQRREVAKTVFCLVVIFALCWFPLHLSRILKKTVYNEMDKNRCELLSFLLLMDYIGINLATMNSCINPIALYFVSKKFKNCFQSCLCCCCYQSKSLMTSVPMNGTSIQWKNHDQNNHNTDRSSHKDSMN
structure (smiles),measurement,setting,value
CC(C)CCCCCCOC(=O)C1CCCCC1C(=O)OCCCCCCC(C)C (centres undefined),outcome,[1],inactive
c1ccc(C(O[C@@H]2CCCN(CCc3ccc4c(c3)OCO4)C2)c2ccccc2)cc1,AC50,[1],13.5 µM (active)
CC[C@H](C)C(=O)O[C@H]1C[C@H](O)C=C2C=C[C@H](C)[C@H](CC[C@@H](O)C[C@@H](O)CC(=O)O)[C@H]21,outcome,[2],inactive
OCC(CO)(CO)CO,outcome,[3],inactive
